Results: PubChem BioAssay
A number with no mark means an inactive call. Calls of active or inactive are those of the source.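 Rule for the calls, unless noted: active = inhibition at or above 50% at 10 µM; inactive = inhibition below 50%.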

Assay: inhibitors of Sendai virus-induced IRF3 signaling, primary screen, TLR/RLR signaling modifier project, cell-based, Sendai virus stimulus, luciferase, 10K MLSCN set (AID 602276);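 note: firefly luciferase from ISG56 promoter only with Renilla not read in this screen; 0% = Sendai virus plus DMSO and 100% = medium plus DMSO without virus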
Conditions: HEK293 RL24 IRF3 luciferase reporter, at 10 µM, active compounds read high
In the case of `CCOCCCNC(=O)C(c1ccc(C)cc1)N(Cc1ccc2c(c1)OCO2)C(=O)c1cnccn1` (stereo not given), the inhibition is reported as 9.6%. For `CCc1cccc2c(=O)c(C(=O)N3CCCCCC3)c[nH]c12`, the inhibition was 4.31%. In the case of `Cn1c(NC(=O)c2ccccc2NC(=O)C(C)(C)C)nc2ccccc21`, the inhibition is reported as 1.78%. `Cc1cccc(NC(=O)COc2ccc(Br)cc2)n1` gave an inhibition of 2.6%. With `Cc1ccc(-c2ccc(=O)n(CC(=O)NCCCN3CCCCC3C)n2)cc1` (stereo not given) the inhibition was 11.3%. For `Cc1oc(-c2ccccc2F)nc1CS(=O)(=O)CC(=O)NCCCN1CCc2ccccc2C1`, the inhibition was 10.5%. Molecule `O=C(c1ccc(S(=O)(=O)N2CCOCC2)cc1)N(c1ccc(F)cc1)C1C=CS(=O)(=O)C1` (stereo not given) has an inhibition of 3.76%. Work on `CCC1CCCCN1C(=O)Cn1c(C(=O)OC)cc2sc(Cl)cc21` (stereo not given) yielded an inhibition of 9.78%. `CC(=O)Nc1ccc(N=Cc2nc(-c3ccc(C)cc3)oc2O)cc1` gave an inhibition of 1.5%. Molecule `COc1ccc(S(=O)(=O)Nc2ccc(F)c(Cl)c2)cc1OC` has an inhibition of 12.4%. With `CCCCN(CC)CCCNC(=O)c1cc2c(=O)n(C)c3ccccc3c2n1C` the inhibition was 27.4%. `CC1(C)NC(=O)N(CN2C(=O)NC(C)(C)C2=O)C1=O` gave an inhibition of 7.1%. Work on `CCOC(=O)c1cnn(-c2sc(C(=O)OCC)c(C)c2C(=O)OCC)c1N` yielded an inhibition of 7.68%. For `O=C(CCN1C(=O)C2C3C=CC(C3)C2C1=O)NC1CCCc2ccccc21` (stereo not given), the inhibition was 10.7%. With `COc1ccc(NC(=O)C(C)NS(=O)(=O)c2ccccc2)cc1Cl` (stereo not given) the inhibition was 8.06%. `CCOc1cc(C2C3=C(CCCC3=O)N(C)C3=C2C(=O)CCC3)cc(Cl)c1O` gave an inhibition of 4.36%. With `CN(C)c1cccc2c(S(=O)(=O)Nc3ccccn3)cccc12` the inhibition was 11.3%. `Cc1ccccc1-n1c(=O)cc(NCc2ccc3c(c2)OCO3)[nH]c1=O` gave an inhibition of 16.5%. With `COc1ccc(-c2nc3cc(NC(=O)Cc4ccc(OC)c(OC)c4)ccc3o2)cc1` the inhibition was -9.84%. `O=C(COc1ccccc1)NCC(c1cccs1)N1CCOCC1` (stereo not given) showed an inhibition of -14.3%. `COc1ccc(OCCN2C(=O)NC(C)(c3ccc(C)cc3)C2=O)cc1` (stereo not given) gave an inhibition of 12.5%. `CCOC(=O)c1ccc(Oc2nc(SC)nc(N(C)C)n2)cc1` gave an inhibition of 3.96%. With `CCC(C)NC(=O)C1(C)CCC(=O)N1CCc1ccc(OC)c(OC)c1` (stereo not given) the inhibition was 5.13%. For `O=C(CN1CCN(c2ncccn2)CC1)Nc1ccccc1-n1cccc1`, the inhibition was 14.7%. Molecule `O=C1CCCN1Cc1ncnn1-c1ccccc1` has an inhibition of 7.63%. `CN(C)c1ccnc(NCc2ccccc2)c1C#N` showed an inhibition of -8.5%. `CCCc1cc(C(=O)Nc2ccc(C(C)=O)cc2)no1` showed an inhibition of 15.4%. Molecule `O=C(CN(CCc1ccccc1)C(=O)CNS(=O)(=O)c1ccccc1)NCC1CCCO1` (stereo not given) has an inhibition of -8.2%. `Cc1ccc(SCC(=O)NCCN2C(=O)CSC2=O)c(C)c1` showed an inhibition of 0.863%. `COc1cc(C)c(N)cc1C(C)C` showed an inhibition of 12.9%. Work on `O=C(CSc1ncnc2c1cnn2Cc1ccccc1)Nc1ccc2c(c1)OCCO2` yielded an inhibition of 6.25%. With `O=C(Cn1ncc2c(=O)oc3ccccc3c21)NCC1CCCO1` (stereo not given) the inhibition was 4.27%. Molecule `COc1ccccc1Oc1ccc(S(=O)(=O)N2CCOCC2)cc1S(=O)(=O)N1CCOCC1` has an inhibition of 10%. For `CCOC(=O)N1CCN(C(=O)c2ccc3c(SCC(=O)O)c4c(nc3c2)CCCC4)CC1`, the inhibition was 9.84%. Molecule `CCc1nc(NCCCN2CCOCC2)c2oc3ccccc3c2n1` has an inhibition of 17.6%. `COc1ccc(OC)c(-c2nc3c(C)n[nH]c(=O)c3[nH]2)c1` showed an inhibition of 8.37%. Molecule `O=C(Nc1cccc(-c2nnc(-c3ccccc3)o2)c1)C1CCCCC1` has an inhibition of -20.4%. Molecule `Cc1ccc(S(=O)(=O)Nc2cc(C(=O)O)ccc2N2CCCCC2)cc1` has an inhibition of 11.2%. Molecule `Cc1cc2n(n1)C(c1ccccc1)Nc1ccccc1-2` (stereo not given) has an inhibition of -11.9%. With `Cc1ccc(C)c(C(=O)CC2(O)C(=O)N(C)c3ccccc32)c1` (stereo not given) the inhibition was 2.91%.

Assay: inhibitors of poly I:C-induced TLR3 signaling, primary screen, cell-based, poly I:C stimulus, luciferase, 10K MLSCN set (AID 602277;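 active = inhibition of the reporter signal at or above 50%; inactive = inhibition below 50%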)
Conditions: HEK293-TLR3 RL24 IRF3 luciferase reporter, at 10 µM, active compounds read high
In the case of `CCOCCCNC(=O)C(c1ccc(C)cc1)N(Cc1ccc2c(c1)OCO2)C(=O)c1cnccn1` (stereo not given), the inhibition is reported as 17%. In the case of `CCc1cccc2c(=O)c(C(=O)N3CCCCCC3)c[nH]c12`, the inhibition is reported as -4.51%. Molecule `Cn1c(NC(=O)c2ccccc2NC(=O)C(C)(C)C)nc2ccccc21` has an inhibition of -25.9%. Work on `Cc1cccc(NC(=O)COc2ccc(Br)cc2)n1` yielded an inhibition of -9.96%. For `Cc1ccc(-c2ccc(=O)n(CC(=O)NCCCN3CCCCC3C)n2)cc1` (stereo not given), the inhibition was 21.8%. Molecule `Cc1oc(-c2ccccc2F)nc1CS(=O)(=O)CC(=O)NCCCN1CCc2ccccc2C1` has an inhibition of 18.8%. For `O=C(c1ccc(S(=O)(=O)N2CCOCC2)cc1)N(c1ccc(F)cc1)C1C=CS(=O)(=O)C1` (stereo not given), the inhibition was 13.3%. With `CCC1CCCCN1C(=O)Cn1c(C(=O)OC)cc2sc(Cl)cc21` (stereo not given) the inhibition was 34.6%. Work on `CC(=O)Nc1ccc(N=Cc2nc(-c3ccc(C)cc3)oc2O)cc1` yielded an inhibition of -2.56%. Work on `COc1ccc(S(=O)(=O)Nc2ccc(F)c(Cl)c2)cc1OC` yielded an inhibition of 35.2%. For `CCCCN(CC)CCCNC(=O)c1cc2c(=O)n(C)c3ccccc3c2n1C`, the inhibition was 69.5% (active). With `CC1(C)NC(=O)N(CN2C(=O)NC(C)(C)C2=O)C1=O` the inhibition was 9.34%. Work on `CCOC(=O)c1cnn(-c2sc(C(=O)OCC)c(C)c2C(=O)OCC)c1N` yielded an inhibition of -49.4%. Work on `O=C(CCN1C(=O)C2C3C=CC(C3)C2C1=O)NC1CCCc2ccccc21` (stereo not given) yielded an inhibition of 30.7%. Work on `COc1ccc(NC(=O)C(C)NS(=O)(=O)c2ccccc2)cc1Cl` (stereo not given) yielded an inhibition of 17.6%. `CCOc1cc(C2C3=C(CCCC3=O)N(C)C3=C2C(=O)CCC3)cc(Cl)c1O` showed an inhibition of 26.6%. `CN(C)c1cccc2c(S(=O)(=O)Nc3ccccn3)cccc12` gave an inhibition of 19.3%. For `Cc1ccccc1-n1c(=O)cc(NCc2ccc3c(c2)OCO3)[nH]c1=O`, the inhibition was 19.7%. `COc1ccc(-c2nc3cc(NC(=O)Cc4ccc(OC)c(OC)c4)ccc3o2)cc1` gave an inhibition of -114%. Molecule `O=C(COc1ccccc1)NCC(c1cccs1)N1CCOCC1` (stereo not given) has an inhibition of -11.6%. Molecule `COc1ccc(OCCN2C(=O)NC(C)(c3ccc(C)cc3)C2=O)cc1` (stereo not given) has an inhibition of 5.61%. In the case of `CCOC(=O)c1ccc(Oc2nc(SC)nc(N(C)C)n2)cc1`, the inhibition is reported as 4.44%. For `CCC(C)NC(=O)C1(C)CCC(=O)N1CCc1ccc(OC)c(OC)c1` (stereo not given), the inhibition was 9.44%. For `O=C(CN1CCN(c2ncccn2)CC1)Nc1ccccc1-n1cccc1`, the inhibition was 8.32%. Work on `O=C1CCCN1Cc1ncnn1-c1ccccc1` yielded an inhibition of 3.72%. `CN(C)c1ccnc(NCc2ccccc2)c1C#N` gave an inhibition of -26.6%. For `CCCc1cc(C(=O)Nc2ccc(C(C)=O)cc2)no1`, the inhibition was -5.79%. `O=C(CN(CCc1ccccc1)C(=O)CNS(=O)(=O)c1ccccc1)NCC1CCCO1` (stereo not given) gave an inhibition of 13.9%. `Cc1ccc(SCC(=O)NCCN2C(=O)CSC2=O)c(C)c1` gave an inhibition of 35.6%. For `COc1cc(C)c(N)cc1C(C)C`, the inhibition was 18.3%. Molecule `O=C(CSc1ncnc2c1cnn2Cc1ccccc1)Nc1ccc2c(c1)OCCO2` has an inhibition of 17.7%. `O=C(Cn1ncc2c(=O)oc3ccccc3c21)NCC1CCCO1` (stereo not given) gave an inhibition of 9.41%. With `COc1ccccc1Oc1ccc(S(=O)(=O)N2CCOCC2)cc1S(=O)(=O)N1CCOCC1` the inhibition was 1.69%. `CCOC(=O)N1CCN(C(=O)c2ccc3c(SCC(=O)O)c4c(nc3c2)CCCC4)CC1` gave an inhibition of 21.6%. `CCc1nc(NCCCN2CCOCC2)c2oc3ccccc3c2n1` gave an inhibition of 25.2%. In the case of `COc1ccc(OC)c(-c2nc3c(C)n[nH]c(=O)c3[nH]2)c1`, the inhibition is reported as 20.2%. For `O=C(Nc1cccc(-c2nnc(-c3ccccc3)o2)c1)C1CCCCC1`, the inhibition was -62.4%. Molecule `Cc1ccc(S(=O)(=O)Nc2cc(C(=O)O)ccc2N2CCCCC2)cc1` has an inhibition of 29.2%. With `Cc1cc2n(n1)C(c1ccccc1)Nc1ccccc1-2` (stereo not given) the inhibition was -26.7%. `Cc1ccc(C)c(C(=O)CC2(O)C(=O)N(C)c3ccccc32)c1` (stereo not given) showed an inhibition of 33.7%.
